From PubChem BioAssay (NCATS)
Records with an inconclusive call do not appear. The source made the active and inactive calls. Unless noted, the call rests on the fitted dose curve; in most records, active means well fitted curve in either direction with a large enough effect (not every such curve was filed as active); inconclusive means small, poorly fitted or top-dose-only effect, or another doubt; inactive means flat fitted curve, though single readings scatter.

Tests used:
[1] = target: Lysosomal acid glucosylceramidase (Homo sapiens) (UniProt P04062); experiment: Glucocerebrosidase-p2 (AID 348; in the data active means potency below about 10 µM; further: potency means the concentration at half of the fitted maximal effect); conditions: purified GBA, blue fluorogenic substrate, 40 min
How it was run: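 Normal human glucocerebrosidase (0.2 nM) with blue fluorogenic substrate (80 uM final) in citrate/phosphate pH 5.9 with 10mM sodium taurocholate, 0.01% tween-20; 40 min RT, NaOH/glycine stop; fluorescence Ex 365/Em 440; AC50 from a titration from 0.6 nM upwards.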

[2] = AP1 Signaling Pathway (AID 357); conditions: ME-180 AP-1-bla reporter, EGF-induced, beta-lactamase ratio, 5 h; at 7.69 µM (top of the series) unless noted; further: on the % scale 0 is the no-effect control and ±100 the full control effect
How it was run: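 In this screen, ME-180 cells in Opti-MEM with 0.5% dialyzed FBS received EC50 EGF and compound titrations for 5 h. AP-1 reporter beta-lactamase was detected via CCF4 ratio, giving AC50 for positive and negative modulators.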

[3] = NFAT Signaling Pathway (AID 444); conditions: Jurkat NFAT-bla M1, carbachol, beta-lactamase ratio, 5 h; at 7.69 µM (top of the series) unless noted;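 further: carbachol stimulus at about its EC50 of 1 µM final; on the % scale 0 is the no-effect control and ±100 the full control effect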
How it was run: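 Jurkat cells with NFAT-driven β-lactamase reporter and co-expressed M1 receptor, stimulated with carbachol (final 1 uM, ~EC50), compound titration, 5 h at 37 °C. CCF4 loaded 1 h at RT; 460/530 nm ratio gave %activity and AC50.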

[4] = Stat Signaling Pathway (AID 446); conditions: ME-180 (cervical carcinoma) SIE beta-lactamase reporter, IL-6 stimulated, 5 h; at 7.69 µM (top of the series) unless noted;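 further: ME-180 cervical cancer cells given 40 pM IL-6 alongside compound; SIE-controlled beta-lactamase reporter measured as 460/530 nm FRET emission ratio; on the % scale 0 is the no-effect control and ±100 the full control effect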
How it was run: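 Normalization used AC90 stimulation (300 pM IL-6) and AC90 inhibition (125 nM pan-JAK inhibitor at 40 pM IL-6). The underlying signal is SIE-driven beta-lactamase in ME-180 cells after 5 h IL-6 exposure with compound.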

[5] = target: Glucocorticoid receptor (Homo sapiens) (UniProt P04150); experiment: GR-GFP Redistribution (AID 450;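 active means compounds whose dose series gives a full or clear partial fitted curve of increased nuclear translocation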; further: potency means the concentration at half of the fitted maximal effect); conditions: U2OS GR-GFP nuclear translocation, laser cytometry, 2 h
[6] = target: Glucocorticoid receptor (Homo sapiens) (UniProt P04150); experiment: GR-EFC Redistribution (AID 451; calls by dose curve; further: potency means the concentration at half of the fitted maximal effect); conditions: CHO-K1 GR-EFC translocation, beta-gal luminescence, 2 h
How it was run: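 CHO-K1 cells expressing nuclear EA and GR-ED fragments of b-gal; compounds titrated up to 46 uM final, 2 h at 37 C. GR nuclear translocation read as complemented b-gal luminescence after 1 h RT detection.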

[7] = target: Mitogen-activated protein kinase 10 (Mus musculus) (UniProt Q61831); experiment: JNK3 AlphaScreen Assay (AID 530); conditions: JNK3 lysate, c-Jun phosphorylation; series mostly up to 11.4 µM;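 further: kinase came from lysate of stimulated human HepG2 cells; signal reports phosphorylation of biotinylated GST-cJun 1-79 at Ser73 with 10 µM ATP; on the % scale 0 is the no-effect control and ±100 the full control effect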
How it was run: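 Activity was read by AlphaScreen after JNK3-containing HepG2 lysate (cytokine pre-activated) phosphorylated biotinylated GST-cJun with 10 uM ATP at room temperature. Phospho-Ser73 cJun antibody with Protein-A acceptor beads provided detection.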

[8] = target: 3',5'-cyclic-AMP phosphodiesterase 4B (Homo sapiens) (UniProt Q07343); experiment: qHTS Assay for Inhibitors of PDE-IV (AID 607; active means well fitted activation curve with a large enough effect in the main read-out, with a control signal flat, not every such curve was filed as active; further: % of control where 0% means no effect); conditions: HEK293 ACTOne CNG channel cells, membrane potential fluorescence; series mostly up to 22.9 µM
How it was run: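 HEK293 ACTOne cells with CNG channel (1000/well), endogenous PDE4; membrane potential dye, compounds up to 22.9 uM final. Fluorescence Ex 535/Em 590; RO 20-1724 (100 uM final) as reference.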

Sequence of Glucocorticoid receptor (Homo sapiens) (P04150 whole entry, looked up, the tested form may be a part): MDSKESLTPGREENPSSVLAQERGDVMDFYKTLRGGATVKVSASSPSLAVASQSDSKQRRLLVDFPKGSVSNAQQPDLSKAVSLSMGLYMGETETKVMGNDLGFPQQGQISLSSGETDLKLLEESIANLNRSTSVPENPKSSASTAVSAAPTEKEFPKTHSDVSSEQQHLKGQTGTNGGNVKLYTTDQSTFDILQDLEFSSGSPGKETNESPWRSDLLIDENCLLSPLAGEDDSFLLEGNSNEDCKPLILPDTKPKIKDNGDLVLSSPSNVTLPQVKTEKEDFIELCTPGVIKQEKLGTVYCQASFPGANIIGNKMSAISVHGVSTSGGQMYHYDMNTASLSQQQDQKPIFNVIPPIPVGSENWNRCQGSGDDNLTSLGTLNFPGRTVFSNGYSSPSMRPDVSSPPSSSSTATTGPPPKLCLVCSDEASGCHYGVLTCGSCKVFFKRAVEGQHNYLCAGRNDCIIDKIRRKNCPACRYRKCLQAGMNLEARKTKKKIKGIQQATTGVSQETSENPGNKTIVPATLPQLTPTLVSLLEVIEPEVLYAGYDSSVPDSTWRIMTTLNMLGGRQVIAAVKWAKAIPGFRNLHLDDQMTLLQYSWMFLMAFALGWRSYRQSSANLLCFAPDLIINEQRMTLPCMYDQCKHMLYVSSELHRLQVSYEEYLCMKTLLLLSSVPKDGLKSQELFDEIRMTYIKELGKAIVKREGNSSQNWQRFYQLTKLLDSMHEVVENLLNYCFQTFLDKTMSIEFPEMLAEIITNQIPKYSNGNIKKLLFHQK
Sequence of Lysosomal acid glucosylceramidase (Homo sapiens) (P04062 whole entry, looked up): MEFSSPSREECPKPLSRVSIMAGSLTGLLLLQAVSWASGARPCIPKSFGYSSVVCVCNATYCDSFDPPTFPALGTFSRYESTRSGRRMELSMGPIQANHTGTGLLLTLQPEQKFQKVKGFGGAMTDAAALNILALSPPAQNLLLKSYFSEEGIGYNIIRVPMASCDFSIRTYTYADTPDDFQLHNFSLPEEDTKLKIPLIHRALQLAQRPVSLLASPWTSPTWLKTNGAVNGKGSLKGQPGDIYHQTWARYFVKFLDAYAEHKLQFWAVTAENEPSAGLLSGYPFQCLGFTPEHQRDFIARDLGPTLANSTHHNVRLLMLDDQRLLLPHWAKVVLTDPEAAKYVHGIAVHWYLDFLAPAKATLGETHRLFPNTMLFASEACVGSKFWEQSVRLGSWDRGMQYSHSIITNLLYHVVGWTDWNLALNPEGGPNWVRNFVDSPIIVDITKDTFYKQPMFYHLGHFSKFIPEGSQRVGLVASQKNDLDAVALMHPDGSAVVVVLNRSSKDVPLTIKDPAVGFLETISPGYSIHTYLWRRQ
Sequence of 3',5'-cyclic-AMP phosphodiesterase 4B (Homo sapiens) (Q07343 whole entry, looked up): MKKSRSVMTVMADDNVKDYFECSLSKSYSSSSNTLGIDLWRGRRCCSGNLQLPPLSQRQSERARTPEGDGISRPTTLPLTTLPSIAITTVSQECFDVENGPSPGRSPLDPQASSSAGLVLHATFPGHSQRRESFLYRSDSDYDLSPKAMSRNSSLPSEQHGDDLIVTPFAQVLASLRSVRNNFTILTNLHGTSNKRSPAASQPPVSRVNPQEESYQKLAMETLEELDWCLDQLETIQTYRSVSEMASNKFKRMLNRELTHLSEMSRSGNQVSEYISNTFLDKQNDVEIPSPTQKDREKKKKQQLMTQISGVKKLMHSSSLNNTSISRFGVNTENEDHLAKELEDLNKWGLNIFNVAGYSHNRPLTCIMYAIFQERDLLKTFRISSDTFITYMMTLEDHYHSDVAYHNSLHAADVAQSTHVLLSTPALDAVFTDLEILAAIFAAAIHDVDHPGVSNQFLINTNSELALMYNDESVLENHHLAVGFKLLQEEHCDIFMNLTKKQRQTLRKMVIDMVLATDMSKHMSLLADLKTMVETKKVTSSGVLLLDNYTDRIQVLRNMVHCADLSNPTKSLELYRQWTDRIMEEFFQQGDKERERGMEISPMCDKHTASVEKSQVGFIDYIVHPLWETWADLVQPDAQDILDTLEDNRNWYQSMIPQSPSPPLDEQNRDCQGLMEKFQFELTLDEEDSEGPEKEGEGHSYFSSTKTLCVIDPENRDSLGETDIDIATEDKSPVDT

COc1c2c(c3c(c1CCC(=O)O)OC(C)(C)C=C3)OC(C)(C)C=C2
inactive: Potency [1] > 11.4 µM | activity change, negative = inhibition [2] -1.7% | activity change, negative = inhibition [3] 13.1% | activity, negative = inhibition [4] -3.06% | Potency [5] > 46 µM | Potency [6] > 9.22 µM | Potency [7] | Potency [8]

CC(C)=CCNc1ncnc2nc[nH]c12
inactive: Potency [1] > 11.4 µM | activity change, negative = inhibition [2] 3.85% | activity change, negative = inhibition [3] 6.81% | activity, negative = inhibition [4] 5.75% | Potency [5] > 46 µM | Potency [6] > 9.22 µM | Potency [7] | Potency [8]

O=C(O)CSCc1cccc2ccccc12
inactive: Potency [1] > 11.4 µM | activity change, negative = inhibition [2] -0.864% | activity change, negative = inhibition [3] 16.3% | activity, negative = inhibition [4] 2.65% | Potency [5] > 46 µM | Potency [6] > 9.22 µM | Potency [7] | Potency [8]

O=C1CCC[C@H]1C(=O)Nc1ccc2ccccc2c1
inactive: Potency [1] > 11.4 µM | activity change, negative = inhibition [2] 7.06% | activity change, negative = inhibition [3] 16.2% | activity, negative = inhibition [4] 8.65% | Potency [5] > 46 µM | Potency [6] > 9.22 µM | Potency [7] | Potency [8]

S=C1NCN2CCN(CC2)CNC(=S)C(=S)NCN2CCN(CC2)CNC1=S
inactive: Potency [1] > 11.4 µM | activity change, negative = inhibition [2] 3.32% | activity change, negative = inhibition [3] -3.6% | activity, negative = inhibition [4] 3.07% | Potency [5] > 46 µM | Potency [6] > 9.22 µM | Potency [7] | Potency [8]

O=C(O)CCn1cnc2c(=S)nc[nH]c21
inactive: Potency [1] > 11.4 µM | activity change, negative = inhibition [2] -2.08% | activity change, negative = inhibition [3] 1.47% | activity, negative = inhibition [4] -0.455% | Potency [5] > 46 µM | Potency [6] > 9.22 µM | Potency [7] | Potency [8]

COc1nc(Cl)nc(Cl)c1Cl (tested in a mixture with another compound)
inactive: Potency [1] > 11.4 µM | activity change, negative = inhibition [2] 2.89% | activity change, negative = inhibition [3] 3.88% | activity, negative = inhibition [4] 7.12% | Potency [5] > 46 µM | Potency [6] > 9.22 µM | Potency [7] | Potency [8]

O=C(O)C(Cc1ccccc1)Cc1ccccc1
inactive: Potency [1] > 11.4 µM | activity change, negative = inhibition [2] 8.41% | activity change, negative = inhibition [3] 1.48% | activity, negative = inhibition [4] -8.39% | Potency [5] > 46 µM | Potency [6] > 9.22 µM | Potency [7] | Potency [8]

O=c1oc2ccccc2c(O)c1/C=N/c1nc(-c2ccc(O)c(O)c2)cs1
inactive: Potency [1] > 11.4 µM | activity change, negative = inhibition [2] -3.14% | activity change, negative = inhibition [3] 27.7% | activity, negative = inhibition [4] -11.7% | Potency [5] > 46 µM | Potency [6] > 9.22 µM | Potency [7] | Potency [8]

COc1ccc(Oc2ncc3nc(-c4ccccc4)c(=O)n(CCC#N)c3n2)cc1
inactive: Potency [1] > 11.4 µM | activity change, negative = inhibition [2] -26.9% | activity change, negative = inhibition [3] -6.24% | activity, negative = inhibition [4] -6.05% | Potency [5] > 9.22 µM | Potency [6] > 46 µM | Potency [7] | Potency [8]

COc1ccc(Oc2ncc3nc(-c4ccc(Cl)cc4)c(=O)n(CCC#N)c3n2)cc1
inactive: Potency [1] > 11.4 µM | activity change, negative = inhibition [2] -25.6% | activity change, negative = inhibition [3] 0.455% | activity, negative = inhibition [4] -7.87% | Potency [5] > 46 µM | Potency [6] > 46 µM | Potency [7] | Potency [8]

COCCn1c(=O)cnc2cnc(N3CCNCC3)nc21
inactive: Potency [1] > 11.4 µM | activity change, negative = inhibition [2] -9.65% | activity change, negative = inhibition [3] -7.03% | activity, negative = inhibition [4] -2.85% | Potency [5] > 9.22 µM | Potency [6] > 46 µM | Potency [7] | Potency [8]

C[N+](C)(N)Cc1nc(-c2ccc(Cl)cc2)no1
inactive: Potency [1] > 11.4 µM | activity change, negative = inhibition [2] 3.76% | activity change, negative = inhibition [3] -6.01% | activity, negative = inhibition [4] 4.26% | Potency [5] > 46 µM | Potency [6] > 9.22 µM | Potency [7] | Potency [8]
